Where “and” joins values, the source holds several entries; their conditions need not be identical. Equal values may be shown once. Calls of active or inactive are those of the source. Unless noted, calls come from the whole dose curve; as a rule, active = well fitted curve in the direction sought with a large enough effect in the repeat runs; inconclusive = weak or mixed curves; inactive = no such curve, though single readings can be large; an effect the other way counts as inactive or inconclusive.
Legend:
[1] = qHTS assay for small molecules that induce genotoxicity in human embryonic kidney cells expressing luciferase-tagged ATAD5 (AID 651632); note: nearly all actives have a fitted effect of over 15% in size
Procedure, shortened: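 Luminescent reporter readout, HEK293T ATAD5-luc line: 16 hr drug exposure (37C, 5% CO2) followed by Amplite, 30 min RT.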

[2] = qHTS assay for small molecule agonists of the p53 signaling pathway - cell viability (AID 651633; calls by dose curve; note: nearly all actives have a fitted effect of over 30% in size; note: potency is the fitted concentration of half-maximal effect)
Procedure, shortened: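 p53RE-bla cells, seeded at 4,000 per well and rested 5 h at 37 C/5% CO2, received compounds in DMSO for 16 h at 37 C. CellTiter-Glo was then added, and luminescence was read after 30 min at room temperature to gauge cytotoxicity.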

[3] = qHTS assay for small molecule disruptors of the mitochondrial membrane potential - cell viability (AID 720634; calls by dose curve;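 note: human HepG2 liver cancer cells; series mostly up to about 83 µM; nearly all actives have a fitted effect of over 20% in size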)
Procedure, shortened: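 HepG2, 1 hr compound, 37 C. ATP luminescence via CellTiter-Glo, 30 min RT, same well as m-MPI.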

[4] = qHTS assay to test for compound auto fluorescence at 590 nm (red) in HepG2 cells (AID 720674)
Procedure, shortened: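 Compound auto-fluorescence is scored relative to Rose Bengal sodium, measured at 540/590 nm in live HepG2 cultures after 1 hr compound contact (37 C, 5% CO2).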

[5] = qHTS assay to test for compound auto fluorescence at 535 nm (green) in HepG2 cells (AID 720675)
[6] = qHTS assay to test for compound auto fluorescence at 460 nm (blue) in HEK293 cells (AID 720678)
Procedure, shortened: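 Measured: blue fluorescence (Ex 405/Em 460 nm) of compound-treated HEK293 cells, incubated overnight at 37C with 5% CO2 and scaled to triamterene equivalents.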

[7] = qHTS assay to test for compound auto fluorescence at 590 nm (red) in HEK293 cells (AID 720679)
Procedure, shortened: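 Using HEK293 cells at 2,000 per well, the screen added 23 nL of each compound after cell attachment and incubated overnight (37C, 5% CO2). The plate reader then captured red-label fluorescence, Ex/Em 540/590nm.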

[8] = qHTS assay to test for compound auto fluorescence at 535 nm (green) in HEK293 cells (AID 720680)
[9] = qHTS assay to test for compound auto fluorescence at 460 nm (blue) in HEK293 cell free culture (AID 720681)
Procedure, shortened: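 Test compounds were pinned into cell-free culture medium (DMEM with 10% FBS) and fluorescence was read directly at Ex/Em 405/460 nm. Signals were expressed as fluorescence equivalents of triamterene, with DMSO vehicle as control.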

[10] = qHTS assay to test for compound auto fluorescence at 535 nm (green) in HEK293 cell free culture (AID 720682)
Procedure, shortened: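 Each library compound, or DMSO control, is added by pintool to medium alone, comprising DMEM and 10% FBS. Emission at 535 nm following 485 nm excitation is quantified against fluorescein.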

[11] = qHTS assay to test for compound auto fluorescence at 590 nm (red) in HEK293 cell free culture (AID 720683)
Procedure, shortened: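 Tox21 10K library compounds were pinned into cell-free DMEM with 10% FBS and fluorescence was read at excitation 540 nm. Activity is expressed as Rose Bengal sodium equivalency.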

[12] = qHTS assay to test for compound auto fluorescence at 590 nm (red) in HepG2 cell free culture (AID 720684)
Procedure, shortened: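 Measured in medium alone (MEM containing 10% FBS) following pintool addition of compound; emission at 590 nm with 540 nm excitation, referenced to Rose Bengal sodium.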

[13] = qHTS assay to test for compound auto fluorescence at 460 nm (blue) in HepG2 cell free culture (AID 720685)
Procedure, shortened: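 Compound (23 nL) or DMSO pinned into cell-free MEM with 10% FBS; blue fluorescence read at 405/460 nm excitation/emission, expressed as auto-fluorescence equivalency to triamterene.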

[14] = qHTS assay to test for compound auto fluorescence at 535 nm (green) in HepG2 cell free culture (AID 720686)
[15] = qHTS assay to test for compound auto fluorescence at 460 nm (blue) in HepG2 cells (AID 720687)
Procedure, shortened: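 Cells (2,000/well in MEM with 10% FBS) attached overnight at 37 C, then were exposed to compound or DMSO for 1 hr at 37 C, 5% CO2. Fluorescence read at Ex/Em 405/460 nm, expressed as triamterene-equivalent signal.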

[16] = target: Glucocorticoid receptor (Homo sapiens) (UniProt P04150); assay: qHTS assay to identify small molecule agonists of the glucocorticoid receptor (GR) signaling pathway (AID 720691; active = well fitted activation curve with a large enough effect in the signal ratio in the repeat runs, not every such curve was filed as active; inconclusive = weak or mixed curves, or effect the other way; inactive = no such curve, though single readings can be large or run the other way; the % refers to the signal ratio; note: potency is the fitted concentration of half-maximal effect)
Procedure, shortened: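 qHTS in GR-bla HeLa cells: 4 h settling at 37 C/5% CO2, 18 h compound incubation at 37 C, 2 h LiveBLAzer B/G FRET substrate at room temperature, fluorescence intensity measured.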

[17] = target: Glucocorticoid receptor (Homo sapiens) (UniProt P04150); assay: qHTS assay to identify small molecule antagonists of the glucocorticoid receptor (GR) signaling pathway (AID 720692; active = well fitted inhibition curve with a large enough effect in the signal ratio in the repeat runs, not every such curve was filed as active; inconclusive = weak or mixed curves, or effect the other way; inactive = no such curve, though single readings can be large or run the other way; the % refers to the signal ratio; note: potency is the fitted concentration of half-maximal effect)
Procedure, shortened: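 Inhibition of glucocorticoid signalling is measured in HeLa cells with a GRE-controlled beta-lactamase reporter; cells are co-treated with compound and 5 nM dexamethasone (final) for 18 h before FRET substrate readout.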

[18] = qHTS assay for small molecule disruptors of the mitochondrial membrane potential (AID 720635); note: potency is the fitted concentration of half-maximal effect
Procedure, shortened: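 HepG2 cells (2,000/well) attached overnight at 37C, then took compound for 1 hr at 37C, 5% CO2. Mito-MPS dye was added for 30 min; fluorescence was read at 490/535 nm (monomers) and 540/590 nm (aggregates).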

Measured: Potency

Chain of Glucocorticoid receptor (Homo sapiens) (P04150 whole entry, looked up): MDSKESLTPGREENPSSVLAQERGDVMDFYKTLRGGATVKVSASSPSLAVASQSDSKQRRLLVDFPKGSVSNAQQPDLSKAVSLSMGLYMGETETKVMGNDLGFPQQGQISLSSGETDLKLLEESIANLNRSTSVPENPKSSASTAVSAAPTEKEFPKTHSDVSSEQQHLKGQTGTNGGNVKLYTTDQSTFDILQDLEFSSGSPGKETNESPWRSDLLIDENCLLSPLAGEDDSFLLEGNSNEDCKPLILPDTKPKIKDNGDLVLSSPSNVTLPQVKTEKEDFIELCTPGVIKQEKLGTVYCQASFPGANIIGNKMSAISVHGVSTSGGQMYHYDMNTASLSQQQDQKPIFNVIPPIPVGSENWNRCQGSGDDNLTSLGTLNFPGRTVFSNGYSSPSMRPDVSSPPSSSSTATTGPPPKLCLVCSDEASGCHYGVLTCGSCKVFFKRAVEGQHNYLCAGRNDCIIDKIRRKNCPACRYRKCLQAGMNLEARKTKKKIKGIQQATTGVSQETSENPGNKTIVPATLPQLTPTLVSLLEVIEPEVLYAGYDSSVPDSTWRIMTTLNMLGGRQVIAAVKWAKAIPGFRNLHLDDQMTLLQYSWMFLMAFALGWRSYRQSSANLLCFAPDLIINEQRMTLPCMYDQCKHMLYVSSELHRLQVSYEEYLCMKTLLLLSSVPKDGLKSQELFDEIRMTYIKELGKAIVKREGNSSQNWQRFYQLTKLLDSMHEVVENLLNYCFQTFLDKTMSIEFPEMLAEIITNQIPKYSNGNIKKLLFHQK

CC(C)(C)c1ccc(C(O)CCCN2CCC(C(O)(c3ccccc3)c3ccccc3)CC2)cc1 (centres undefined)
active: [2] 29.8 µM and 18.8 µM
inactive: [1] | [3] | [4] | [5] | [6] | [7] | [8] | [9] | [10] | [11] | [12] | [13] | [14] | [15] | [16] | [17]

Cc1cc(-n2nc3ccc(Cl)cc3n2)c(O)c(C(C)(C)C)c1
inactive: [1] | [2] | [3] | [18] | [4] | [5] | [6] | [7] | [8] | [9] | [10] | [11] | [12] | [13] | [14] | [15] | [16] | [17]

[Cu+]
inactive: [1] | [2] | [3] | [4] | [5] | [6] | [7] | [8] | [9] | [10] | [11] | [12] | [13] | [14] | [15]

CN1CCN(Cc2cc(-c3ccc4[nH]c(=O)oc4c3)co2)[C@@H](c2ccc(F)cc2)C1
active: [18] 14.8 µM | [17] 42 µM
inactive: [1] | [2] | [3] | [4] | [5] | [6] | [7] | [8] | [9] | [10] | [11] | [12] | [13] | [14] | [16]

COc1cccc2c1C(=O)c1c(O)c3c(c(O)c1C2=O)C[C@@](O)(C(C)=O)C[C@@H]3O[C@H]1C[C@H](N)[C@H](O)[C@H](C)O1
active: [18] 1.5 µM and 4.35 µM | [16] 3.01 µM [inconclusive] and 49.3 µM [inconclusive]
inactive: [3] | [6] | [7] | [8] | [9] | [10] | [11] | [12] | [13] | [14]

Source: PubChem BioAssay (Tox21)
